Source: PubChem
TTR transcr act – TTR transcription activation, primary screen. activation, % at 16.7 µM. AID 1117267. 92,000 compounds, 1.3% hits. SH-SY5Y TTR promoter Gaussia luciferase, luminescence; 100% = recombinant luciferase protein wells;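 active = activation above the mean of all tested compounds plus 3 SD, cut at about 9.5% in these data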;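 note: cells exposed to compounds for one day before reading; 0% = median of all test compound wells on the plate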
TTR inh HuH7 – counter-screen for TTR activators: TTR transcription inhibitors in HuH7 cells | 1,100 compounds, 4% hits | HuH7 TTR promoter-Gaussia luciferase reporter, luminescence | inhibition, % at 16.7 µM | shares compounds with TTR transcr act | AID 1117279;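 active = average inhibition above the solvent-only control wells' mean plus 3 SD, cut at about 15% in these data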;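 note: 0% = cells with DMSO only and 100% = cells with inhibitor control FD; inhibitors lower well luminescence so higher value means more inhibition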
TTR up confirm – confirmation of human transthyretin transcription activators. activation, % at 16.7 µM. shares compounds with TTR transcr act. 1,100 tested, under 10 active. AID 1117280. SHSY5Y TTR promoter Gaussia luciferase, luminescence; 100% = purified Lucia enzyme wells, no cells;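 active = mean activation above a set limit taken from the earlier primary screen, cut at about 11% in these data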;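 note: 0% = DMSO-treated cells and 100% = recombinant Lucia luciferase without cells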
An asterisk follows results filed as active. Many of the other results were omitted from the sample, so hits are more common in it than they were.

SMILES | TTR transcr act | others
CCCCC(c1nnnn1C1CCCC1)N1CCN(C2CCCC2)CC1 (centres undefined) | 17* | TTR inh HuH7=-15;TTR up confirm=0
COc1ccc(CCC(=O)NNC(=O)Nc2ccc(C(C)C)cc2)cc1 | -1
O=C(c1ccccc1)N1CCN(C(=S)NCCc2ccccc2)CC1 | -1
c1ccc(-c2nnc(CSc3nnc(-c4cccs4)o3)o2)cc1 | 1
Cc1ccc(NC(=O)c2scc3c2CCCC3)cc1 | 22* | TTR inh HuH7=10;TTR up confirm=-2
Cc1ccc(/C=N/NC(=O)c2n[nH]c3c2CCCC3)cc1 | -2
CC(=O)N1CCN(c2cc(-c3ccco3)nc3cc(-c4ccccc4)nn23)CC1 | -1
CCCn1c(C(O)c2ccc(OC)cc2)nc2ccccc21 (centres undefined) | 9.8* | TTR inh HuH7=-17;TTR up confirm=0
CN(C)c1cc(Nc2ccc(O)cc2)c([N+](=O)[O-])c2nonc12 | 6
COc1ccc(CCNc2c3ccccc3nc3ccccc23)cc1OC | 11* | TTR inh HuH7=-17;TTR up confirm=14*
COC(=O)[C@]12C[C@H](CC(=O)N3CCSCC3)C(=O)N(Cc3ccc(Cl)cc3Cl)C1=C[C@H](C(C)C)O[C@@H]2C1CC1 | 1
CCOC(=O)[C@]12CCCC=C1N(Cc1ccc(OC)cc1)C(=O)[C@@H]2CC(=O)NCc1ccccc1 | 1
COc1cc(S(=O)(=O)NC2CCCCC2C)ccc1Cl (centres undefined) | 3
O=C(COC(=O)c1ccccc1O)Nc1ccc(S(=O)(=O)N2CCCCC2)cc1 | -4
COc1ccccc1NC(=O)c1c(O)c2ccccc2[nH]c1=O | 0
CCC[C@H]1[C@@H](NC(=O)C#Cc2ccccc2)CC[C@@]23CCCN2C(=O)CCC[C@@H]13 | -1
COc1ccc(C2(C)NC(=O)N(CC(=O)N(c3ccccc3)C3CCS(=O)(=O)C3)C2=O)cc1 (centres undefined) | -1
CC(C)CN1CN2CCc3ccccc3C2CS1(=O)=O (centres undefined) | -1
CCN(CC)S(=O)(=O)c1cc(NS(=O)(=O)c2cccc(C(=O)O)c2)ccc1C | 11* | TTR inh HuH7=-9;TTR up confirm=0
CC1CCCCN1c1nnc(NC(=O)Cn2c(=O)oc3ccccc32)s1 (centres undefined) | 19* | TTR inh HuH7=-16;TTR up confirm=-1
C=CCN1C(=O)[C@H](CC(=O)NCc2cccc(C(F)(F)F)c2)[C@@]2(C(=O)OCC)CCCC=C12 | 0
COc1ccc(NC(=O)C(CCCCNC(=O)OC(C)(C)C)NC2(C(=O)NCCc3c[nH]c4ccccc34)CCCCC2)cc1 (centres undefined) | 0
O=C1C2C(CC3c4ccccc4CCN32)CN1c1ccccc1 (centres undefined) | 1
COc1cc(NC(=S)N(C)C)c(OC)cc1Cl | 3
O=[N+]([O-])c1ccc(CN2CCOCCOCCN(Cc3ccc([N+](=O)[O-])cc3Cl)CCOCC2)c(Cl)c1 | -1
SMILES | TTR transcr act | others
CNC(=O)N(O)C1N(C)C(=O)N(Cc2ccccc2)C1(C)C (centres undefined) | 1
Cc1nc(N)ncc1CCC1OCCO1 | 12* | TTR inh HuH7=-10;TTR up confirm=0
CC(=O)COc1ccc2c(C)c(C)c(=O)oc2c1 | 14* | TTR inh HuH7=-9;TTR up confirm=8
Cc1cccc(C(=O)Nc2c(-c3ccccc3)nc3ncccn23)c1 | -1
CC(=O)c1cccc(NC(=O)C2Cc3c(-c4ccccc4)ccnc3O2)c1 (centres undefined) | -1
CCOC(=O)[C@@H](NC(=O)[C@@H]1CC=C[C@@H]2CCN(Cc3ccc(Cl)cc3)C(=O)[C@@H]21)C(C)C | 1
CC(C)N1CCCCC(NC(=O)c2cccs2)C1=O (centres undefined) | 3
O=C/C(=C\Nc1ccc(Br)cc1)c1nc2ccccc2o1 | 3
CC(=O)Nc1ccc(S(=O)(=O)N2CCN=C2SCc2cccnc2)cc1 | -1
CN(C)CC(=O)N1c2ccccc2Sc2ccc(Cl)cc21 | 2
Cc1ccc(-c2c3c(nc4sc(C(N)=O)c(N)c24)CCCC3)o1 | -1
Nn1c(-c2ccccc2)nc2ccccc2c1=O | 3
CCOC(=O)[C@]12CCCCC/C=C\1N(CCc1ccc(Cl)cc1)C(=O)[C@H]2CC(=O)NCCC(C)C | -2
CCOC(=O)Cn1c(=O)oc2cc(S(=O)(=O)NC(C)(C)CC)ccc21 | 0
CCn1c(SCc2nc3ccccc3s2)nnc1-c1cccs1 | 15* | TTR inh HuH7=-23;TTR up confirm=0
CCn1cc(Cl)c(C(=O)Nc2ccc(OC)c(OC)c2)n1 | 0
O=S(=O)(c1ccc(SCCOc2ccc(Br)cc2)nc1)N1CCCC1 | -2
CC1=C(C(=O)N2CCCC(N3CCN(c4cccc(C(F)(F)F)c4)CC3)C2)OCCO1 (centres undefined) | 11* | TTR inh HuH7=-6;TTR up confirm=0
CCCCCCCCN1C(=O)[C@@H](CC(=O)NCc2ccccc2)C[C@@]2(C(=O)OC)C1=C[C@H](C(C)C)O[C@@H]2C1CC1 | 3
O=S1(=O)c2c(cccc2N2CCC[C@@H]2CO)OCCCN1C1CC1 | 0
COc1ccc(-c2cc(=O)oc3cc(OCC(C)=O)ccc23)cc1 | 0
COc1cc(/C=C/C(=O)c2ccccc2)cc(OC)c1OC | -4
O=C(COC(=O)/C=C/c1ccc(F)cc1)NC1CCCC1 | 2
CN1C(=O)[C@H]2[C@@H](c3ccccc3)N[C@]3(CCCN(Cc4ccco4)C3=O)[C@H]2C1=O | 10* | TTR inh HuH7=-7;TTR up confirm=1
O=C(Nc1cn(-c2ccccc2)nc1-c1ccc(Cl)cc1)c1ccccc1 | 0
SMILES | TTR transcr act | others
CCOC(=O)[C@]12CCCC3=C1N(CCC3)C(=O)[C@@H](CC(=O)NCCCOC)C2 | -1
O=C(CNC(=O)c1ccccc1)NCC(=O)OCC(=O)c1ccccc1Cl | 2
CCN1C(=O)[C@@H]2[C@H](C1=O)[C@@H]1C(=O)Nc3ccccc3C(=O)N1[C@@H]2c1ccc(OC)cc1 | 11* | TTR inh HuH7=-12;TTR up confirm=0
Cc1cc2c(s1)c1cnn(Cc3c(Cl)ccc(C)c3F)c(=O)c1n2C | -1
C#CCNC(=O)C[C@@H]1C(=O)N2CCCC3=C2[C@@]1(C(=O)OC)CCCC3 | 0
CC(C)CN1C(=O)C[C@]2(C(=O)N(C)c3ccc(NC(=O)c4cc(F)ccc4F)cc32)C1c1ccccc1 (some centres undefined) | -2
COCCn1c(SCC(=O)NC(C)c2ccccc2)nc2ccccc21 (centres undefined) | 0
C=CCN(C(=O)[C@@H](C)[C@@H](O)c1ccc(C(C)=O)cc1)c1ccccc1 | 4
COc1cccc(OCc2cc(C(=O)N3CCN(c4ccccc4O)CC3)no2)c1 | 11* | TTR inh HuH7=4;TTR up confirm=1
COc1ccc(NC(=O)c2sccc2C)c([N+](=O)[O-])c1 | 4
COC(=O)CCCNC(=O)c1ccc2nc(Cc3ccc(OC)cc3)oc2c1 | 1
O=C(NCc1ccccc1)OC1CCC12CCC(c1ccccc1)CC2 (centres undefined) | 1
COc1ccc(N(C(=O)c2ccco2)C(C(=O)NC2CCCC2)c2ccc(N(C)C)cc2)cc1OC (centres undefined) | 17* | TTR inh HuH7=-22;TTR up confirm=1
Cc1cc(C)n2nc(-c3cccc(Br)c3)cc2n1 | 0
COC(=O)[C@]12C[C@H](CC(=O)NCCCN3CCCC3=O)C(=O)N(Cc3ccco3)C1=C[C@H](COCc1ccccc1)O[C@@H]2C | 6
C=C(C)CN1C(=O)C2(OCCO2)c2cc(Br)ccc21 | 2
COc1ccc(NC(=O)Nc2nnc(N3CCCCC3C)s2)cc1OC (centres undefined) | -1
